In the library only some 3.2% were active in any assay of this set; here they are far more common.
BRCA1 expr up – BRCA1 expression activation; MCF7-BRCA1-FFLuc reporter, luminescence, 48 h; response scale: scaled: vehicle 0%, 10 µM genistein 100%; actives 1.1% (n = 380,000); Potency, µM (doses to about 46.1 µM), for inactives: at the top dose activation, usual class: activators; further: potency means the concentration at half of the fitted maximal effect; nearly all actives have a fitted effect of over 80% in size
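Luminescence from a BRCA1-driven firefly luciferase in MCF7 cells was read after 48 h compound exposure at 37 C. Data normalized against DMSO and a 10microM genistein activation control, then curve-fitted across the titration.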
p53 reactivation – re-activators of mutant p53; H1299 p53-A138V BP100-luciferase reporter, luminescence, 24 h; Potency, µM (titrated, usually from 92.2 µM), for inactives: top-dose activity change, positive = activation, most hits filed as activators; actives 0.063% (n = 320,000); further: potency means the concentration at half of the fitted maximal effect; % of control where 0% means no effect; nearly all actives have a fitted effect of over 45% in size
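H1299 (p53-null), stable ts p53-A138V + BP100-Luc; 1000 cells/well, Opti-MEM/10% FBS; cpd 4 pt, 1:5; 24 h, 37 deg C, 5% CO2; detection reagent 10 min RT; luminescence.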
Nrf2 block – Nrf2 pathway inhibition; A549 ARE-Fluc reporter, luciferase luminescence, 18-24 h; Potency, µM (top dose mostly 46 µM), without a hit: at the top dose activity change, negative = inhibition, usual class: inhibitors; actives 2.1% (n = 360,000); AID 504444; further: potency means the concentration at half of the fitted maximal effect; on the % scale 0 is the no-effect control and ±100 the full control effect; nearly all actives have a fitted effect of over 60% in size
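In this cell-based qHTS, ARE-driven firefly luciferase in A549 cells reports Nrf2 activity; the luminescent signal after BugLite lysis is the measured value, with a prior CellTiter-Fluor read for cell health.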
IL-2 act – activates IL-2 in a cell-based reporter assay. IL-2 activation reporter assay, cell-based qHTS; stimulated with anti-CD3/CD4/CD28 beads; in transgenic mouse T cells. activation, % (series mostly up to about 46 µM). AID 652025. actives 0.065% (n = 360,000); in the data active means activation above about 50%; inconclusive means mostly about 30% to 49%; further: 0% is about no effect
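Quantitative HTS in unstimulated transgenic mouse T cells, with memory T cells as non-tolerant control and PMA/ionomycin as tolerance-bypass control. Compound pretreatment lasted 60 minutes before 18 h bead stimulation; EGFP/DsRed fluorescence read.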
A549 viability – counter-screen for Nrf2 inhibitors: cytotoxicity in A549 cells | AID 504648 | actives 0.16% (n = 390,000) | Potency, µM (series often up to 46 µM), for the others: at the highest dose activity change, negative = cytotoxicity, actives largely listed as inhibitors | A549 ARE-Fluc cells, CellTiter-Fluor viability, 18-24 h; further: potency means the concentration at half of the fitted maximal effect; on the % scale 0 is the no-effect control and ±100 the full control effect
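A549 ARE_Fluc cells in 5% FBS OPTI-MEM were exposed to compounds in concentration-response for 18-24 h at 37 deg C. Viability was read by CellTiter-Fluor fluorescence (Ex 405/Em 525) after 30 min, before the luciferase read.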
Nrf2 ARE act – activates Nrf2 signaling. actives 0.31% (n = 410,000). Potency, µM (top dose mostly 46.1 µM), inactives show at the top dose activation, actives largely listed as activators. AREc32 ARE-luciferase reporter (MCF7-derived line), luminescence, 24 h; further: potency means the concentration at half of the fitted maximal effect; % of control where 0% means no effect; nearly all actives have a fitted effect of over 65% in size
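Luciferase luminescence (Steady-Glo, 30 min at room temperature) served as the read-out of ARE activation in AREc32 cells treated with compounds for 24 hr at 37 deg C.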
An asterisk follows results filed as active; ? = inconclusive; nt = no result shown; [ ] = dose if it differs, or a comment. Unless noted, the call rests on the fitted dose curve; in most records, active means well fitted curve in the direction sought with a large enough effect; inconclusive means small, poorly fitted or top-dose-only effect, or another doubt; inactive means no such curve, though single readings can be large; an effect the other way counts as inactive or inconclusive.

SMILES | BRCA1 expr up | p53 reactivation | Nrf2 block | IL-2 act | A549 viability | Nrf2 ARE act
O=C(Cc1nnc(CNC(=O)c2ccccc2)o1)Nc1cc(C(F)(F)F)ccc1Cl | nt | nt | 9% | nt | -1% | nt
Fc1ccc(Cn2c(-c3cccc(Br)c3)nc3ccccc32)cc1 | nt | nt | nt | nt | 1% | 0%
CC(C)(C)OC(=O)NCCCCCNC(=O)c1nc[nH]c1C(=O)NCCCCCNC(=O)OC(C)(C)C | 0% | -8% | 13µM* | 0 | -27% | -4%
O=C(Nc1ccc(Nc2ccccc2)cc1)c1ccccc1F | 1.1µM* | -12% | -3% | -1 | 0% | 0%
Cc1ccc(O)c(N=Cc2sc3ccccc3c2Cl)c1 | 1% | ? | 2% | -3 | -5% | ?
CCC(C)(C)NC(=O)CCCSc1nc2ccccc2s1 | 3.5µM* | 3% | 21% | 1 | -2% | 3%
O=C(N/N=C/C(Br)=C/c1ccccc1)c1ccc([N+](=O)[O-])cc1 | -22% | -7% | 1% | 0 | -2% | 8.9µM*
COc1ccc(NC(=O)Nc2ccc3c(c2)C(=O)N([C@H](C)CO)C[C@H](C)[C@@H](CN(C)S(=O)(=O)c2ccc(OC)cc2)O3)cc1 | -17% | 0% | 5% | 0 | -4% | 5%
COc1ccc(C(=O)NCC(=O)OCC(=O)c2cccc3ccccc23)cc1 | 4% | nt | 5% | nt | 0% | nt
O=C(NNC(=S)Nc1ccccc1Cl)c1ccccc1Br | 8.9µM* | ? | ? | 3 | -3% | 5%
CC(=O)c1cnc2c(-c3ccc(Cl)cc3)cnn2c1C | 3.5µM* | ? | ? | 0 | -1% | 3%
COc1ccc(N2CCN(C(=O)c3nc(SC)ncc3Cl)CC2)cc1 | nt | nt | 3% | nt | 5% | 1%
COC(=O)c1c(NC(=O)CN2CCC3(O)CCCCC3C2c2cc(OC)ccc2OC)sc(C)c1C (configuration not stated) | -82% | 8% | 18µM* | 0 | -24% | 3%
C#Cc1ccc([C@H]2C=C(C(=O)N3CCN(Cc4ccccc4)CC3)O[C@@H](OCc3ccc(CO)cc3)C2)cc1 | -48% | 1% | ? | -1 | -14% | 7%
Cc1cc(C)cc(NC(=O)Cc2noc3ccccc23)c1 | nt | nt | ? | nt | -13% | 5%
COc1ccc2[nH]cc(/C=C/c3cc[n+](C)cc3)c2c1 | -68% | 0% | 10µM* | 7 | ? | 6%
CCSc1ncc(Cl)c(C(=O)N(Cc2ccccc2)Cc2ccco2)n1 | nt | nt | ? | nt | 0% | 0%
Cc1ccc(-n2ncc3c(NC4CCCCC4)ncnc32)cc1C | nt | nt | nt | nt | -2% | 0%
O=C(Nc1cccc(Cl)c1)c1ccc(F)c(S(=O)(=O)N2CCN(c3ccccn3)CC2)c1 | -62% | 15% | 21µM* | -2 | -9% | 4%
O=S1(=O)N=C(Oc2ccccc2F)c2ccccc21 | nt | nt | ? | nt | 1% | nt
O=[N+]([O-])c1cccc(-c2ccc(SCc3ccccn3)nn2)c1 | 6.3µM* | ? | 16% | -3 | -2% | 1%
Cc1ccnc(NC(=O)CCCc2ccccc2)c1 | 11µM* | ? | ? | 0 | 1% | 0%
CCN1CCN(Cc2ccccc2NC(=O)Nc2ccc(C)cc2)CC1 | 6.3µM* | 31% | ? | 0 | 2% | 0%
COC(=O)Cn1c2ccc(C)cc2c2nc3ccccc3nc21 | 0% | 9% | 2% | -1 | 3% | 0%
COc1cc(F)c(S(=O)(=O)N2CCN(S(=O)(=O)c3cccc(NC(C)=O)c3)CC2)c(F)c1 | nt | nt | -14% | nt | 12% | nt
SMILES | BRCA1 expr up | p53 reactivation | Nrf2 block | IL-2 act | A549 viability | Nrf2 ARE act
NC(=O)c1cc([N+](=O)[O-])ccc1NCc1ccc(N)cc1 | -44% | -25% | 9.2µM* | 1 | ? | -2%
O=C(NCC1COc2ccccc2O1)c1cc(S(=O)(=O)N2CCOCC2)c(Cl)cc1Cl (configuration not stated) | -17% | -18% | 23µM* | -3 | 0% | 2%
COc1cccc2c1C(=O)c1c(O)c3c(c(O)c1C2=O)CC(O)(C(C)=O)CC3OC1CC(O)C(O)C(C)O1 (configuration not stated) | -69% | nt | 10µM* | -8 | ? | 3%
COCCNC(=O)CCCN1C(=O)CCn2nc(-c3cccn3C)cc21 | nt | nt | nt | nt | 1% | 0%
Cc1cc(OCCn2c(CCNC(=O)C3CCCCC3)nc3ccccc32)ccc1Cl | 14% | nt | ? | nt | -26% | 0%
O=C(Nc1cccc(Cl)c1)Nc1ccc2nccnc2c1 | ? | ? | 7% | -2 | -18% | -1%
Cc1nn(-c2ccccc2)c(Cl)c1/C=N/NC(=O)c1ccco1 | 6.3µM* | 9% | ? | 0 | -6% | 6%
CCOC(=O)COc1ccc(CC)cc1C(=O)c1ccn2nc(-c3ccccc3)cc2n1 | -41% | nt | 6% | nt | -1% | 0%
Cc1cccc(C(=O)Nc2cc3c(cc2N2CCCCC2)n(C)c(=O)n3C)c1 | nt | nt | 11% | nt | 5% | 0%
O=C1c2oc3ccccc3c(=O)c2C(c2ccccc2F)N1Cc1ccc2c(c1)OCO2 (configuration not stated) | nt | nt | 15% | nt | 0% | -1%
Cc1ccccc1C(=O)Nc1cccc(-c2ccc(N3CCOCC3)nn2)c1 | 14µM* | 10% | 7% | -3 | 1% | 0%
N/C(=N\OC(=O)c1ccccc1[N+](=O)[O-])c1ccccn1 | 5µM* | ? | ? | 0 | 1% | 0%
COc1ccccc1Nc1nc(-c2cccnc2)cs1 | 10µM* | nt | ? | 0 | 5% | 5%
CS(=O)(=O)N1CCc2cc(-c3csc(NC(=O)Cc4cccs4)n3)ccc21 | -85% | 0% | 18µM* | -1 | -19% | 3%
O=C(O)c1ccc(-c2nnc(-c3cccc(Br)c3)o2)cc1 | 2.8µM* | ? | ? | 3 | -7% | 4%
COc1ccccc1C#CC1=CC(=O)CC(C)(C)C1 | -15% | nt | nt | -1 | nt | 14µM*

Compound activity (PubChem BioAssay)
